Test results as given in PubChem BioAssay (Tox21).
Unmarked numbers belong to inactive results. Results filed as inconclusive are left out. A call without a number means that no potency is given here. Active and inactive are the calls of the source. Unless noted, calls follow the shape of the dose curve; as a rule, active = well fitted curve in the direction sought with a large enough effect in the repeat runs; inconclusive = weak or mixed curves; inactive = no such curve, though single readings can be large; an effect the other way counts as inactive or inconclusive.

Legend:
[1] = molecular target: Thyrotropin receptor (Homo sapiens) (UniProt P16473); experiment: qHTS assay to identify small molecule antagonists of the thyroid stimulating hormone receptor (TSHR) signaling pathway (AID 1259385; calls by dose curve; also: nearly all actives have a fitted effect of over 20% in size)
Chain of Thyrotropin receptor (Homo sapiens) (P16473 whole entry, looked up): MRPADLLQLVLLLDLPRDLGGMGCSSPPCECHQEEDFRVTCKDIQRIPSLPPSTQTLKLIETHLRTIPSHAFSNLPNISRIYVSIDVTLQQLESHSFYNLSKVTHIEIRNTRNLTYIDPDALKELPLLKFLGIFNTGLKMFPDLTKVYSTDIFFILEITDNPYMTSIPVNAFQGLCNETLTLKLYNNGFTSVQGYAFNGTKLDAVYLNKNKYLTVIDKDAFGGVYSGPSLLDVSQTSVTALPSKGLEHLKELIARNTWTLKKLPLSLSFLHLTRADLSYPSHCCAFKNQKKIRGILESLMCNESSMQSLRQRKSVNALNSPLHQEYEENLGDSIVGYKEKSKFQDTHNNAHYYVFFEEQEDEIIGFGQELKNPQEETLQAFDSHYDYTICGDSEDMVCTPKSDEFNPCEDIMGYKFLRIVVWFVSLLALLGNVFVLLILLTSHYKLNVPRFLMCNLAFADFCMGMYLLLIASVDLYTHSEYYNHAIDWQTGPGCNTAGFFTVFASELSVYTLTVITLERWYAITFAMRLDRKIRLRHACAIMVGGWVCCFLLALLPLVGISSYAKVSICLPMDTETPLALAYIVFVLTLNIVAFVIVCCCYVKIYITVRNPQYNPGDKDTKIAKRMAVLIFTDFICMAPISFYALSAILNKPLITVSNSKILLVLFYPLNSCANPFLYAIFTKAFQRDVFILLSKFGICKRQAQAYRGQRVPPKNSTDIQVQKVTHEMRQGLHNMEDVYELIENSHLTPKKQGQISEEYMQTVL
How it was run: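 TSHR-HEK293 cells were plated and held 18 h at 37C/5% CO2, then given compound plus Ro20-1724 and stimulated with TSH at 1.5 ng/mL final. After 30 min at room temperature, cAMP was detected with cAMP-d2/anti-cAMP-cryptate (1 h) by fluorescence.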

[2] = qHTS assay to identify small molecule agonists of the estrogen receptor alpha (ER-alpha) signaling pathway in the presence of an antagonist - cell viability counter screen (AID 1259386);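 also: series mostly up to about 92 µM; cells exposed to compounds for 22 h at 37 °C before the viability read; nearly all actives have a fitted effect of over 30% in size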
How it was run: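 Cell viability in VM7Luc4E2 cells (endogenous full-length ER-alpha) measured by CellTiter-Fluor fluorescence in the same wells as the luciferase screen. Cells pre-cultured 5 days in charcoal-stripped serum, then treated 22 h with compounds at 15 concentrations plus 10.0nM ICI-182,780.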

[3] = molecular target: Progesterone receptor (Homo sapiens) (UniProt P06401); experiment: qHTS assay to identify small molecule agonists of the progesterone receptor (PR) signaling pathway (AID 1346784; calls by dose curve; also: nearly all actives have a fitted effect of over 30% in size)
Chain of Progesterone receptor (Homo sapiens) (P06401 whole entry, looked up): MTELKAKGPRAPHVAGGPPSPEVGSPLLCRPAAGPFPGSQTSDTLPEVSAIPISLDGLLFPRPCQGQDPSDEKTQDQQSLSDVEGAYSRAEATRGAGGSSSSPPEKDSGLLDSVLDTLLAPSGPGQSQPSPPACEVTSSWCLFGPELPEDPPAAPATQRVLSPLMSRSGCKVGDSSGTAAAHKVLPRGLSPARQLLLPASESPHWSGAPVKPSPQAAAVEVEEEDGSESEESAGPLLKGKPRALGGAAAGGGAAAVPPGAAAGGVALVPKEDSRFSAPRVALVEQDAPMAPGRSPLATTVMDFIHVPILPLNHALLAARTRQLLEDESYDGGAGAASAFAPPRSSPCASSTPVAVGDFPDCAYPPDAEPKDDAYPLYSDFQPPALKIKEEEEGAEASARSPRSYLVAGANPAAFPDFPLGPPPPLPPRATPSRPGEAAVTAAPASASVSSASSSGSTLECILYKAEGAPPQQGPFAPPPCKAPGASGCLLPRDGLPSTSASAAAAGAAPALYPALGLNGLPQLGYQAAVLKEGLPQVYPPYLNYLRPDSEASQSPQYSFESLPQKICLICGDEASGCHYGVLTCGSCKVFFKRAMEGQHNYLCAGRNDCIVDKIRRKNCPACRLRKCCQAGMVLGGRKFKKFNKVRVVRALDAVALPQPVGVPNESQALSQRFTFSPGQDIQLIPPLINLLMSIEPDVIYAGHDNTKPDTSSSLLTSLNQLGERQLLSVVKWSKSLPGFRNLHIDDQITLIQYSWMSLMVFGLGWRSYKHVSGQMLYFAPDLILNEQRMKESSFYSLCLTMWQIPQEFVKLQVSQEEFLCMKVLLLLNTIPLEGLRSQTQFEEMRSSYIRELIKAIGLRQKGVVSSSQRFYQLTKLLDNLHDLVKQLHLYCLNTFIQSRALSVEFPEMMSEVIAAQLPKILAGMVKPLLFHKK
How it was run: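 PR-UAS-bla HEK 293T cells (beta-lactamase reporter under UAS) in 2% charcoal-stripped FBS, dosed with 23 nL compound after 6 hr, incubated 16hr at 37C. LiveBLAzer B/G FRET substrate added, fluorescence read after 2 hours.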

[4] = molecular target: Progesterone receptor (Homo sapiens) (UniProt P06401); experiment: qHTS assay to identify small molecule antagonists of the progesterone receptor (PR) signaling pathway (AID 1346795; active = well fitted inhibition curve with a large enough effect in the signal ratio in the repeat runs, not every such curve was filed as active; the % refers to the signal ratio)
How it was run: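 PR-UAS-bla HEK293T cells with beta-lactamase reporter under UAS control, in 2% charcoal-stripped FBS, treated with compounds plus 1 nM promegestone (R5020, final) for 16 hr at 37C. Read-out: FRET beta-lactamase substrate fluorescence after 2 hr at room temperature.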

[5] = qHTS assay to identify small molecule antagonists of the progesterone receptor (PR) signaling pathway - cell viability counter screen (AID 1346798); also: series mostly up to about 92 µM; nearly all actives have a fitted effect of over 50% in size
How it was run: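 PR-UAS-bla HEK293T cells, 3,000/well in 2% charcoal-stripped FBS medium, dosed with compounds plus R5020 agonist and incubated 16 h at 37C. Viability then measured in the same wells by CellTiter-Glo luminescence after 30 min at RT.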

[6] = qHTS assay to identify small molecule agonists of the progesterone receptor (PR) signaling pathway - cell viability counter screen (AID 1346799; calls by dose curve; also: nearly all actives have a fitted effect of over 45% in size)
How it was run: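 Counter screen in the PR-UAS-bla HEK293T wells (2% charcoal-stripped FBS, 16 h compound exposure at 37 C) after the bla read. CellTiter-Glo added, 30 min at room temperature, luminescence read as cell viability.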

[7] = qHTS assay to identify small molecule antagonists of the TGF-beta/Smad signaling pathway - cell viability counter screen (AID 1346824); also: nearly all actives have a fitted effect of over 50% in size
How it was run: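 SBE-bla HEK 293T cells were plated overnight at 37 C, then given compounds in DMSO plus TGF-beta1 (added as 0.25 ng/mL solution) for 5 hr. After the bla read, CellTiter-Glo was added to the same wells and luminescence read after 30 min at room temperature.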

[8] = qHTS assay to identify small molecule agonists of the TGF-beta/Smad signaling pathway - cell viability counter screen (AID 1346829); also: top concentration of the series differs between compounds; nearly all actives have a fitted effect of over 45% in size
How it was run: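 Compound-treated SBE-bla HEK 293T cells (5 hr, 37 C) were assessed for viability with CellTiter-Glo in parallel with the reporter read.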

[9] = qHTS assay to identify small molecule agonists of the TGF-beta/Smad signaling pathway (AID 1346859; active = well fitted activation curve with a large enough effect in the signal ratio in the repeat runs, not every such curve was filed as active; the % refers to the signal ratio; also: series mostly up to about 77 µM)
How it was run: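 SBE-bla HEK293T cells plated overnight, then compound exposure for 5 h at 37 C. Beta-lactamase reporter read with LiveBLAzer B/G FRET substrate after 2 h at room temperature, fluorescence at 405 nm excitation, 460/530 nm emission.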

[10] = molecular target: Thyrotropin-releasing hormone receptor (Homo sapiens) (UniProt P34981); experiment: qHTS assay to identify small molecule agonists of the thyrotropin-releasing hormone receptor (TRHR) signaling pathway (AID 1346891; calls by dose curve; also: series mostly up to about 58 µM)
Chain of Thyrotropin-releasing hormone receptor (Homo sapiens) (P34981 whole entry, looked up): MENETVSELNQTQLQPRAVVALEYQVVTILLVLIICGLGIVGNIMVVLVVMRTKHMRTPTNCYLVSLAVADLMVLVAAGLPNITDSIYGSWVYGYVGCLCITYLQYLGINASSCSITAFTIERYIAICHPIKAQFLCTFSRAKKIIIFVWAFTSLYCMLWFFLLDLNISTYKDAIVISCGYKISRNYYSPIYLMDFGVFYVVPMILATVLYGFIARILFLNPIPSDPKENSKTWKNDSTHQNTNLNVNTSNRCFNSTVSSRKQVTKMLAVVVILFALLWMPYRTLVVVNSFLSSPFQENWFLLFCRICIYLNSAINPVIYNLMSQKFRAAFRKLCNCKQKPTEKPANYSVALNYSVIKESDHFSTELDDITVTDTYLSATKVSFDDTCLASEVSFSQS
How it was run: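 HEK293 cells expressing TRHR plated 18 h at 37 C/5% CO2, calcium dye-loaded 2 h at 37 C, then compound added (agonist mode); kinetic calcium fluorescence read 3 min at 1 s intervals; 15 concentrations in triplicate.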

[11] = Human pregnane X receptor (PXR) small molecule agonists, qHTS cell viability counter screen (AID 1346977); also: nearly all actives have a fitted effect of over 50% in size; also: potency is read from the fitted curve at half-maximal effect
How it was run: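 PXR-Luc HepG2 cells (2,000/well, 5% charcoal-stripped FBS) preincubated 5 hr, then exposed to compounds 24 hr at 37 C. Viability read in the same wells by CellTiter-Fluor fluorescence, reagent added at 23 hr, 1 hr incubation.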

[12] = Caspase-3/7 induction in HepG2 cells by small molecules, qHTS assay (AID 1346978); also: nearly all actives have a fitted effect of over 15% in size
How it was run: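 Wild-type HepG2 cells (2,000/well) were settled 5 h at 37 C, 5% CO2, then exposed to compounds in DMSO for 17 h. Caspase-3/7 activity was read by luminescence 30 min after adding Caspase-Glo 3/7 reagent at room temperature.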

[13] = Caspase-3/7 induction in CHO-K1 cells by small molecules, qHTS assay (AID 1346980); also: nearly all actives have a fitted effect of over 15% in size
How it was run: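 Wild-type cells were seeded at 1,500 per well and settled 5 hr at 37 C, 5% CO2, then exposed to DMSO-dissolved compounds for 17 hr. Caspase-Glo 3/7 reagent was added, and luminescence was read after 30min at room temperature.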

[14] = Caspase-3/7 induction in HepG2 cells by small molecules, qHTS cell viability counter screen (AID 1346981); also: series mostly up to about 92 µM; nearly all actives have a fitted effect of over 30% in size
How it was run: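 Wild-type HepG2 cells, 2,000/well, settled 5 hr at 37 C, 5% CO2 before compound addition. Viability read by CellTiter-Fluor fluorescence, reagent added after 16 hr compound exposure, then 1 hr at 37C, in the same wells as the caspase read.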

[15] = molecular target: Nuclear receptor subfamily 1 group I member 2 (Homo sapiens) (UniProt O75469); experiment: Human pregnane X receptor (PXR) small molecule agonists, qHTS assay (AID 1346982); also: nearly all actives have a fitted effect of over 35% in size; also: potency is read from the fitted curve at half-maximal effect
Chain of Nuclear receptor subfamily 1 group I member 2 (Homo sapiens) (O75469 whole entry, looked up): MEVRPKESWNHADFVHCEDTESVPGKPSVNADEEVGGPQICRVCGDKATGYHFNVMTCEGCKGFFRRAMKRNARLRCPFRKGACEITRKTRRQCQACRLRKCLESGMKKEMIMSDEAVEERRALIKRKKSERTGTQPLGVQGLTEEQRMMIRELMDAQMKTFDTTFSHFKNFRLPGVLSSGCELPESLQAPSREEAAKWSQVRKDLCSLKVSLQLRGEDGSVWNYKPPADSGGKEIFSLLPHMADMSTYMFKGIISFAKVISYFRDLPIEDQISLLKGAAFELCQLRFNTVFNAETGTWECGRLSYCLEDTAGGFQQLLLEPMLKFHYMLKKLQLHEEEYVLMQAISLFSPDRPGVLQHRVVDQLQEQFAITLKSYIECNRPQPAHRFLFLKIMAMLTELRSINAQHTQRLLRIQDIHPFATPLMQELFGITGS
How it was run: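 PXR-Luc HepG2 reporter cells (CYP3A4-driven luciferase) in 5% charcoal-stripped FBS medium, plated 5 h before compound addition, then treated 24 h at 37C. Luciferase read by ONE-Glo luminescence after 30 min at room temperature.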

[16] = molecular target: Nuclear receptor subfamily 1 group I member 2 (Rattus norvegicus) (UniProt Q9R1A7); experiment: Rat pregnane X receptor (rPXR) activation by small molecules, qHTS assay (AID 1346983); conditions: rPXR luciferase reporter cells, One-Glo luminescence, 24 h; max activation: active compounds read high; also: nearly all actives have a fitted effect of over 20% in size
Chain of Nuclear receptor subfamily 1 group I member 2 (Rattus norvegicus) (Q9R1A7 whole entry, looked up): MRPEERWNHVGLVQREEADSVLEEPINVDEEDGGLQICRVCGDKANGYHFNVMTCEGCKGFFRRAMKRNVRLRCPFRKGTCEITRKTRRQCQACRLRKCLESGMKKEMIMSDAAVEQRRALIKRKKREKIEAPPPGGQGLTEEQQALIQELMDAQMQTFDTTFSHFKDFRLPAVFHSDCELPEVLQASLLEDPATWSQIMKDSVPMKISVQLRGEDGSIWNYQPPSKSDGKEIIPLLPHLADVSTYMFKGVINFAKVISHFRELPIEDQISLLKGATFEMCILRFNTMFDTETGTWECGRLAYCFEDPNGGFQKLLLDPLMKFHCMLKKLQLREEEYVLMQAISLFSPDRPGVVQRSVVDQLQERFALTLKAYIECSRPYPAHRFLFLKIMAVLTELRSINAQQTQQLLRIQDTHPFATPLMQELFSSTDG
How it was run: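 Cell-based rPXR luciferase reporter assay, 2,000 cells per well, rested 5hr at 37 C before compound addition in DMSO, then 24 hr at 37 C. One-Glo reagent was added and luminescence read after 30 min at room temperature.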

[17] = molecular target: Nuclear receptor subfamily 1 group I member 2 (Homo sapiens) (UniProt O75469); experiment: CYP3A4 induction through human pregnane X receptor (PXR) by small molecules, qHTS assay (AID 1346984); also: nearly all actives have a fitted effect of over 40% in size
How it was run: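 DPX-2 HepG2 cells carrying a PXR response element and CYP3A4-promoter luciferase construct, treated with compounds 24 hr at 37C. Then P450-Glo CYP3A4 Luciferin-IPA substrate (3uM final) for 3 hr at 37C, One-Glo added, luminescence read.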

[18] = molecular target: Nuclear receptor subfamily 1 group I member 2 (Homo sapiens) (UniProt O75469); experiment: Human pregnane X receptor (PXR) activation by small molecules, qHTS assay (AID 1346985); also: nearly all actives have a fitted effect of over 40% in size
How it was run: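 DPX-2 cells (HepG2 co-transfected with a PXR response element and a CYP3A4-promoter luciferase construct) were seeded at 2,000 per well, rested 5 hr at 37C, then exposed to DMSO-dissolved compounds for 24 hr. Activation was read as luciferase luminescence.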

[19] = molecular target: Thyrotropin-releasing hormone receptor (Homo sapiens) (UniProt P34981); experiment: qHTS assay to identify small molecule antagonists of the thyrotropin-releasing hormone receptor (TRHR) signaling pathway (AID 1346877; active = well fitted inhibition curve with a large enough effect in the repeat runs, not every such curve was filed as active; also: series mostly up to about 51 µM)
How it was run: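 TRHR-expressing HEK293 cells loaded with calcium dye for 2 h at 37 C; compounds pre-incubated 5 min at room temperature before TRH challenge at 1 nM final. Intracellular calcium fluorescence read kinetically for 3 min; 15 concentrations in triplicate.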

[20] = Caspase-3/7 induction in CHO-K1 cells by small molecules, qHTS cell viability counter screen (AID 1346979); also: nearly all actives have a fitted effect of over 35% in size; also: potency is read from the fitted curve at half-maximal effect
How it was run: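 Wild-type CHO-K1 cells (1,500/well) treated with compound after 5 h plating; after 16 h at 37C, viability read as CellTiter-Fluor fluorescence following 1 h reagent incubation, in the same wells as the caspase read.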

Row | SMILES | Potency [1] | outcome [2] | Potency [3] | Potency [4] | Potency [5] | Potency [6] | outcome [7] | outcome [8] | outcome [9] | outcome [10] | Potency [11] | outcome [12] | outcome [13] | outcome [14] | Potency [15] | max activation [16] | Potency [17] | Potency [18] | outcome [19] | Potency [20]
1 | CCC(C(=O)NC(N)=O)c1ccccc1 (stereo not drawn) | inactive | inactive | inactive | inactive | inactive | inactive | inactive | inactive | inactive | inactive | inactive | inactive | inactive | inactive | inactive | -2.91% | inactive | inactive |  | 
2 | O=C(O)c1ccccc1-c1ccc(C(F)(F)F)cc1 | inactive | inactive | inactive | inactive | inactive | inactive | inactive | inactive | inactive | inactive | inactive | inactive | inactive |  | inactive | -1.61% | inactive | inactive |  | 
3 | Cc1c(F)cc2c(=O)c(C(=O)O)cn3c2c1CCC3C (stereo not drawn) | inactive | inactive | inactive | inactive | inactive | inactive | inactive | inactive |  | inactive | inactive | inactive | inactive | inactive | inactive |  |  |  | inactive | inactive
4 | CCC(C)(C)C1CCC(OC)CC1 (stereo not drawn) | inactive | inactive | inactive | inactive | inactive | inactive | inactive | inactive | inactive | inactive | inactive | inactive | inactive |  | 30.6 µM (active) |  |  |  |  | inactive
5 | CC(C=O)Cc1ccc(C(C)C)cc1 (stereo not drawn) | inactive | inactive | inactive | inactive | inactive | inactive | inactive | inactive | inactive | inactive |  | inactive | inactive | inactive | inactive |  |  |  |  | inactive
6 | COC(C(=O)O)c1ccccc1 (stereo not drawn) | inactive | inactive | inactive | inactive | inactive | inactive | inactive | inactive | inactive |  |  | inactive | inactive | inactive | inactive |  |  |  |  | inactive
7 | CC(C)CCCC(C)CCCC(C)CCCCC(C)CCCC(C)CCCC(C)C (stereo not drawn) | inactive | inactive | inactive | inactive | inactive | inactive | inactive | inactive | inactive |  | inactive | inactive | inactive | inactive | inactive | -0.619% |  | inactive |  | 
8 | Fc1ccccc1-c1ccccc1 | inactive | inactive | inactive | inactive | inactive | inactive | inactive | inactive | inactive |  | inactive | inactive | inactive | inactive | inactive |  |  |  |  | inactive
9 | CCCC(C)CO (stereo not drawn) | inactive | inactive | inactive | inactive | inactive | inactive | inactive | inactive | inactive |  | inactive | inactive | inactive |  | inactive |  |  |  |  | inactive
10 | C[C@H](O)C(=O)Nc1c(I)c(C(=O)NC(CO)CO)c(I)c(C(=O)NC(CO)CO)c1I | inactive | inactive | inactive | inactive | inactive | inactive | inactive | inactive | inactive |  | inactive | inactive | inactive | inactive | inactive |  | inactive | inactive |  | 
11 | O=C(CCOCCOCCOCCOCCC(=O)Nc1c(I)cc(I)c(C(=O)O)c1I)Nc1c(I)cc(I)c(C(=O)O)c1I | inactive | inactive | inactive | inactive | inactive | inactive | inactive | inactive | inactive |  | inactive | inactive | inactive | inactive | inactive |  |  |  |  | inactive
12 | O=C1CC2(CCCC2)CC(=O)N1 | inactive | inactive | inactive | inactive | inactive | inactive | inactive | inactive | inactive | inactive | inactive | inactive | inactive | inactive | inactive |  |  |  |  | 
13 | N#CC1(O)CCCCC1 | inactive | inactive | inactive | inactive | inactive | inactive | inactive | inactive | inactive |  | 17.4 µM (active) | inactive | inactive |  | 17.4 µM (active) |  |  |  |  | 27.5 µM (active)
14 | NC(CS)C(=O)O (stereo not drawn) | inactive | inactive | inactive | inactive | inactive | inactive | inactive | inactive | inactive |  | inactive | inactive | inactive | inactive | inactive | -0.0152% | inactive | inactive |  | inactive
15 | O=S(=O)(O)c1ccccc1O | inactive | inactive | inactive | inactive | inactive | inactive | inactive | inactive | inactive |  | inactive | inactive | inactive | inactive | inactive |  |  |  |  | inactive
16 | CC(C)N1C(=O)c2ccccc2C1=O | inactive | inactive | inactive | inactive | inactive | inactive | inactive | inactive | inactive |  | inactive | inactive | inactive | inactive | inactive |  |  |  |  | inactive
17 | COc1ccc(NC(C)=O)cc1 | inactive | inactive | inactive | inactive | inactive | inactive | inactive | inactive | inactive |  | inactive | inactive | inactive | inactive | inactive |  |  |  |  | inactive
